About 8,800 targets were measured; listed, in parts, are those with a hit and a random draw of the rest. About 0.5% of all pairs of compound and target were hits.
Compound: CN1CC[C@H](c2c(O)cc(O)c3c(=O)cc(-c4ccccc4Cl)oc23)[C@H](O)C1 [alvocidib]
Assay: log2 fold change, soluble protein after heating vs DMSO (PISA); higher = thermal stabilisation; K562 lysate, 10 uM; active = over 0.2 and 3.5 SD of the protein, either way, in both replicates (recomputed)
How it was run: (§1)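 To prepare the extract, K562 pellets were dounce-homogenised in PBS pH 7.4 with 1 mM MgCl2, giving crude material at 1 mg/mL protein. This was treated with 10 μM compound for 30 min, then heated in aliquots for 3 min over 48°C-58°C before pooling and addition of NP-40 to 0.5% at 4°C. Centrifugation at 21,000xg for 90 min left soluble protein in the supernatant, which TMTpro 16plex LC-MS/MS quantified with equalised channel sums. Results are log-two fold changes in thermal stability compared with solvent controls, from duplicates.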

Chain of UniProt Q9BWG6 (Q9BWG6 whole entry, looked up): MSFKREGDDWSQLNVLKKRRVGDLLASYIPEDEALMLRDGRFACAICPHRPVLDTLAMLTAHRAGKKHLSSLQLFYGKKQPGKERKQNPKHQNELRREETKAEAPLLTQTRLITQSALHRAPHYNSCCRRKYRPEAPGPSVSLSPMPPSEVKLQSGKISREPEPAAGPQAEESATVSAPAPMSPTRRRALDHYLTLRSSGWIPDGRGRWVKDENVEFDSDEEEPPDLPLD
Chain of UniProt Q6PCD5 (Q6PCD5 whole entry, looked up): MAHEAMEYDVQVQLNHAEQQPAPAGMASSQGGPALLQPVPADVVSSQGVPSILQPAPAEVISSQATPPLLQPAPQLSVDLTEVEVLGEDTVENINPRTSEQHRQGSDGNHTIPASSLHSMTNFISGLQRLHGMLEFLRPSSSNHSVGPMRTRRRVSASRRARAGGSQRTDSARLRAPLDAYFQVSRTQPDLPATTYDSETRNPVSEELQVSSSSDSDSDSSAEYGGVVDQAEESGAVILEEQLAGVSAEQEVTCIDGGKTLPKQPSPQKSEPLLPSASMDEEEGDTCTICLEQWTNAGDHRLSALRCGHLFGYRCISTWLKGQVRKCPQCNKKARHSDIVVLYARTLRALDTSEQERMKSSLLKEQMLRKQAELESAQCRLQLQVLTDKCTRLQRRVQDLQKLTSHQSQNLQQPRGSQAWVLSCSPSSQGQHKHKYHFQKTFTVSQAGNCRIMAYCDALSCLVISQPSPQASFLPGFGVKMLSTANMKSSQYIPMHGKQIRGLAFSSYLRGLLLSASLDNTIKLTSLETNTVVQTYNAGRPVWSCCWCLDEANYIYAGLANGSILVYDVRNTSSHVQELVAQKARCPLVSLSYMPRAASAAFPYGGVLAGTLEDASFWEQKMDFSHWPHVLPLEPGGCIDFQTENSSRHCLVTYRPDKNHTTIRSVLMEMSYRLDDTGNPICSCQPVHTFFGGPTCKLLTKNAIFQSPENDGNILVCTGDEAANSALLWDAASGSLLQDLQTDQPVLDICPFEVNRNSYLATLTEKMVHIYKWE
Chain of UniProt Q99496 (Q99496 whole entry, looked up): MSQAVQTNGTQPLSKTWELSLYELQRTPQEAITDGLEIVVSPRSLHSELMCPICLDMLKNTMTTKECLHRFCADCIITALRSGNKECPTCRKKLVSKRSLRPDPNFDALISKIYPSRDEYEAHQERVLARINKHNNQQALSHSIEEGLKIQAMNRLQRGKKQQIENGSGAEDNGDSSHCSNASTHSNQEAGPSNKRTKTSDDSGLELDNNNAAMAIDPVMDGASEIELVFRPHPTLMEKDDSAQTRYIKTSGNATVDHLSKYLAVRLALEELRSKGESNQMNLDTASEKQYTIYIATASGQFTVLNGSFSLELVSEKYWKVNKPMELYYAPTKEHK
Chain of UniProt Q92698 (Q92698 whole entry, looked up): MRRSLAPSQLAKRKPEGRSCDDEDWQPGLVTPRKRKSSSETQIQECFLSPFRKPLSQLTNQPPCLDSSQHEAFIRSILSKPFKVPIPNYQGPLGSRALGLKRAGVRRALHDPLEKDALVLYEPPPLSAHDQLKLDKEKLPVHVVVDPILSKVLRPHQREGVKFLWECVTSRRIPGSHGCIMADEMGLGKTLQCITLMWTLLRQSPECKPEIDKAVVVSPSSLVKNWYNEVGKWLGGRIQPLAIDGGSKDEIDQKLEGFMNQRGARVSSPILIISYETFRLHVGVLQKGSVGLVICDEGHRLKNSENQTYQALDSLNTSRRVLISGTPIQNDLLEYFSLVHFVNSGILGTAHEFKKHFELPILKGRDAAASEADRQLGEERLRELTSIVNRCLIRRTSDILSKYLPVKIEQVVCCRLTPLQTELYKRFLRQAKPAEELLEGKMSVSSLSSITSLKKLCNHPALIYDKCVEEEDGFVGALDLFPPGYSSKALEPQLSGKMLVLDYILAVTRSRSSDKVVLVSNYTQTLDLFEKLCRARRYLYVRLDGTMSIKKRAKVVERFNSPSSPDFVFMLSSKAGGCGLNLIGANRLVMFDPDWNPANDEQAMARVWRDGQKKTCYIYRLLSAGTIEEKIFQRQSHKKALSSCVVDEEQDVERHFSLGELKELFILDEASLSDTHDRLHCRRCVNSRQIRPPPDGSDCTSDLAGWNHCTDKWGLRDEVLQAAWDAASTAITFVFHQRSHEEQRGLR
Chain of UniProt O15027 (O15027 whole entry, looked up): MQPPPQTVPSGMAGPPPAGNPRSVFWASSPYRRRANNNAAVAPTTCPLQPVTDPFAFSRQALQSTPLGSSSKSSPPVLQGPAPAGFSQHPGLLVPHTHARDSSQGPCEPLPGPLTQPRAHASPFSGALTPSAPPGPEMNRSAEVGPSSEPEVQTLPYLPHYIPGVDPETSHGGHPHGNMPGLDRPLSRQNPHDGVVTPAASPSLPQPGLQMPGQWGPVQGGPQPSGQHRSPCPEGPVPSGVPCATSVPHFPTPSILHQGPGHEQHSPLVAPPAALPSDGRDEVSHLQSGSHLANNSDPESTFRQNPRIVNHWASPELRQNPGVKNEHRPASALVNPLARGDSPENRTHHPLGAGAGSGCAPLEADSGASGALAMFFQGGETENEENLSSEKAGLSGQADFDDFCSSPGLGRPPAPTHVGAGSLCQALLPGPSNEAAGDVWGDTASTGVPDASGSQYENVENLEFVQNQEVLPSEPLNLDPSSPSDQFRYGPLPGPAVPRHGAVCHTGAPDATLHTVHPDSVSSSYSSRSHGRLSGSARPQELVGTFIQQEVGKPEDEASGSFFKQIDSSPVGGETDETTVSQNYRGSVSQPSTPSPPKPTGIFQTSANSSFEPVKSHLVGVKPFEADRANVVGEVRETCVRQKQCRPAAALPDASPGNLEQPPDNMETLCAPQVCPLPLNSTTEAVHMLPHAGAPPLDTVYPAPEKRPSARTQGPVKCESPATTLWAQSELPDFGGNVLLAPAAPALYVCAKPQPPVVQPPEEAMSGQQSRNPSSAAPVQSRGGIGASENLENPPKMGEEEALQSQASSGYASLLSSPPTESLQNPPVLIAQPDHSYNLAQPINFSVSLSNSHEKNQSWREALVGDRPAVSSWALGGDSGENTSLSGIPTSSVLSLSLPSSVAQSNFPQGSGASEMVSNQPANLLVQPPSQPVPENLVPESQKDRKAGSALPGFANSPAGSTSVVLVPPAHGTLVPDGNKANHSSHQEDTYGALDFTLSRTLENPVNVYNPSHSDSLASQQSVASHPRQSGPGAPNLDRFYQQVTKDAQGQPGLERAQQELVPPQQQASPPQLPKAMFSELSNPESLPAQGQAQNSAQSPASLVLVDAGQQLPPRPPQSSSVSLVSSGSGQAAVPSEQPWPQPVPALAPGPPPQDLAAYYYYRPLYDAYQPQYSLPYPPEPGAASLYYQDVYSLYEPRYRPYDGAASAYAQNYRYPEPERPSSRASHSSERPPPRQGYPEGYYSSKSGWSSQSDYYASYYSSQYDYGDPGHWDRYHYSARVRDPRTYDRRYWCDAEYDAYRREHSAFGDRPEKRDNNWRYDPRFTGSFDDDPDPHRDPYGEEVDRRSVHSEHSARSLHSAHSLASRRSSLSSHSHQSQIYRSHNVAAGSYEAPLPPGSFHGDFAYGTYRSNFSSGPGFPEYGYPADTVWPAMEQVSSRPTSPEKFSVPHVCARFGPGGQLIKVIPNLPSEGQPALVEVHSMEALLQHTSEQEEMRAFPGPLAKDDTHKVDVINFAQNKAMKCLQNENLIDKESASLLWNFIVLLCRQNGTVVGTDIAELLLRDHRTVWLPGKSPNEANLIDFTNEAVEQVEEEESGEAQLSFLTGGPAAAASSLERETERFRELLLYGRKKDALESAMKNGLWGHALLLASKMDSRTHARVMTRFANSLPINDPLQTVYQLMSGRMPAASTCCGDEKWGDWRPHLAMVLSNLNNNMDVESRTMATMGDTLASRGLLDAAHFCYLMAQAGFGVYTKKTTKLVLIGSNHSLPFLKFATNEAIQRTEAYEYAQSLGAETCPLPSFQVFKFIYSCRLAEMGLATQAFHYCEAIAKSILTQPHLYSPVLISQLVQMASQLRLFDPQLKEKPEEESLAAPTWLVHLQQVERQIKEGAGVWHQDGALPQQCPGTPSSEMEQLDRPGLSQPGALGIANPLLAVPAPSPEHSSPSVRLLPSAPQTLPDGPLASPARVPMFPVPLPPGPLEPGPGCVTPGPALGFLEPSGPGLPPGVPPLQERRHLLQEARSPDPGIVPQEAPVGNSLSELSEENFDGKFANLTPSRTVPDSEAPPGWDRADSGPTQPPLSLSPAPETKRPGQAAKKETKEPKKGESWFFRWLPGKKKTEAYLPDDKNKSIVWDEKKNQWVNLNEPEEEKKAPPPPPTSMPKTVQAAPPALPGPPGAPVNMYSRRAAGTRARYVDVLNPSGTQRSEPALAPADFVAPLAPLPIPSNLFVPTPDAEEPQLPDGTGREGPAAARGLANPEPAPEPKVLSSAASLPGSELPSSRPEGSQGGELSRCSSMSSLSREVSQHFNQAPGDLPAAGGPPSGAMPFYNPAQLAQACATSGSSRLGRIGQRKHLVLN
Chain of UniProt Q96LT9 (Q96LT9 whole entry, looked up): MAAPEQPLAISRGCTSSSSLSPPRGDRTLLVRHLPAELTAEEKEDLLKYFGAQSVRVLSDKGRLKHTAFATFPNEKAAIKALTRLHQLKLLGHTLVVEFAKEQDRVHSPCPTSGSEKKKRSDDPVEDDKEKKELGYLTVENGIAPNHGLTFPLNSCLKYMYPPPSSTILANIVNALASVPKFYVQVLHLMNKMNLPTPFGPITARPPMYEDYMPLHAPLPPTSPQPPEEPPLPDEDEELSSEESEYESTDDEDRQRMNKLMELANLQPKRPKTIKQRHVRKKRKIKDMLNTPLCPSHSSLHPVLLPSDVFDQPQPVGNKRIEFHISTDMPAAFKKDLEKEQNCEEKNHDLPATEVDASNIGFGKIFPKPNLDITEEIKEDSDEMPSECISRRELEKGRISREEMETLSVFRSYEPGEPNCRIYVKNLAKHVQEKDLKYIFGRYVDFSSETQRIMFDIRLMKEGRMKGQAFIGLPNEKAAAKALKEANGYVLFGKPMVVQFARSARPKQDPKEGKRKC
Chain of UniProt Q9Y6D0 (Q9Y6D0 whole entry, looked up): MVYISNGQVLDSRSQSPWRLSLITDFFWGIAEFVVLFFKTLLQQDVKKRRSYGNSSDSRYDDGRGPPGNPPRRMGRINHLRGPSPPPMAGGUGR

log2 fold change, inactive:
RUFY2 isoform 1 (UniProt Q8WXA3) 0.01
RXRA (UniProt P19793) -0.019
SATB2 (UniProt Q9UPW6) 0.047
RALGAPB isoform 3 (UniProt Q86X10) 0.161
SEMA4G isoform 2 (UniProt Q9NTN9) -0.116
SERAC1 (UniProt Q96JX3) 0.048
RNF17 (UniProt Q9BXT8) -0.006
RPS6KA5 (UniProt O75582) 0.193
RHOU (UniProt Q7L0Q8) 0.007
RNF2 (UniProt Q99496) 0.359
RAD17 (UniProt O75943) -0.24
RFWD3 (UniProt Q6PCD5) -0.057
S100A6 (UniProt P06703) 0.084
RNF24 isoform 2 (UniProt Q9Y225) 0.079
SELENOK (UniProt Q9Y6D0) -0.169
RNF170 (UniProt Q96K19) 0.371
RYR1 (UniProt P21817) 0.015
SCNM1 (UniProt Q9BWG6) -0.005
RAD54L (UniProt Q92698) -0.673
RNASEH1 (UniProt O60930) 0.024
RNPC3 (UniProt Q96LT9) 0.012
RECQL4 (UniProt O94761) 0.042
RDH11 (UniProt Q8TC12) -0.071
RBM45 (UniProt Q8IUH3) 0.013

Compound: CN1CCc2c(c3ccccc3n2Cc2ccc(C(=O)NO)cc2)C1 [Tubastatin A]
Assay: as above
How it was run: as §1

log2 fold change, inactive:
RUFY2 isoform 1 (UniProt Q8WXA3) 0.074
RXRA (UniProt P19793) 0.138
SATB2 (UniProt Q9UPW6) -0.096
RNF17 (UniProt Q9BXT8) 0.079
QSER1, A0A3B3IRW6 -0.122
RPS6KA5 (UniProt O75582) -0.239
RHOU (UniProt Q7L0Q8) 0.005
RNF2 (UniProt Q99496) -0.008
RAD17 (UniProt O75943) -0.041
RFWD3 (UniProt Q6PCD5) 0.065
S100A6 (UniProt P06703) -0.044
RYR1 (UniProt P21817) 0.097
SEC16A isoform 3 (UniProt O15027) -0.008
SCNM1 (UniProt Q9BWG6) 0.035
SEC16A isoform 2 (UniProt O15027) 0.023
ROBO2 isoform 3 (UniProt Q9HCK4) -0.009
RAD54L (UniProt Q92698) 0
RMI2 (UniProt Q96E14) -0.146
RNPC3 (UniProt Q96LT9) -0.099
RECQL4 (UniProt O94761) -0.045
RDH11 (UniProt Q8TC12) 0.031
